PubChem BioAssay (NCI)
Compounds without any hit were thinned out: in the full panel of roughly 83,000, 20% have a hit.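 The test compound was applied at a single concentration to cells in 96-well plates for 48 hours, and percent growth was recorded.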 A number with no mark means an inactive call. Active and inactive are the calls of the source. Rule for the calls: active = growth percent below 10; inactive = the rest.

Test system: SW-620 colon
Assay: NCI-60 one-dose screen, 48 h (100 = growth as untreated, 0 = no growth, -100 = all killed)
Settings: 10 µM unless noted

SMILES	growth
COc1cc(-c2nccc3[nH]c(-c4ccc5cc[nH]c5c4)nc23)cc(OC)c1OC	-15.6% (active)
COc1ccc(/C=C/C(=O)c2cccc(OCCCCOc3cccc(C(=O)/C=C/c4ccc(OC)c(OC)c4)c3)c2)cc1OC	89.5%
CC(C)COc1nc2c(c(=O)n(C)c(=O)n2C)n1C	102%
NC(=O)c1c(NC(=O)c2ccc3ccccc3c2)sc2c1CCC(=O)C2	14.3%
C=C1C(=O)O[C@H]2[C@H]1CC/C(COC(=O)NCc1ccc(Cn3c(=O)sn(CCCCC)c3=O)cc1)=C\CC[C@@]1(C)O[C@@H]21	-61.1% (active)
COc1cc(OC)c(/C=C/C(=O)c2c(OC)cccc2OC)c(OC)c1	17.7%
COC1=CC(c2ccc[nH]2)=N/C1=C\c1[nH]c(C)c(C)c1CCC(=O)OCc1ccccc1	-14.8% (active)
CCCCCCCCCCC(CN(CC)CC)C(O)c1ccccc1 (stereo not drawn)	32.1%
CCOC(=O)C1=C(c2ccccc2)N=C2SC=C(c3ccc(Cl)cc3)N2C1c1ccc(Br)cc1 (stereo not drawn)	78.9%
O=C(COc1ccc(-c2nc3cc(Cl)c(Cl)cc3[nH]2)cc1)N=Nc1c(O)[nH]c2ccc(Cl)cc12	56.1%
Cn1ccc(=O)c(C(=O)Nc2nsc3ccc([N+](=O)[O-])cc23)c1	56.5%
COC(=O)[C@]1(C)CCC[C@]2(C)[C@H]3C[C@H]4C(C(C)C)=C[C@]3(CC[C@H]21)[C@@H]1C(=O)CC[C@H](OCCC#N)[C@@H]14	86.4%
O=c1c2ccccc2n2cnc3ccc(Cl)c1c32	79.2%
Cc1cc(=O)n(C(=O)Nc2ccccc2Cl)c2cc(O)ccc12	93.7%
Cn1cc(-c2nonc2-c2cn(C)c3ccccc23)c2ccccc21	24.5%
COc1ccc(C(C)=O)cc1S(=O)(=O)Nc1c(N)nc(SC)[nH]c1=O	101%
O=C(/C=C(/C=C/c1ccc2[nH]ccc2c1)OB(F)F)/C=C/c1ccc2[nH]ccc2c1	6.41% (active)
NC(=O)C(=O)c1ccccc1NC=O	101%
O=S(=O)(Nc1cc(F)cc(Cl)c1)c1ccc(-c2cnc(C3CC3)o2)cc1	12%
COc1ccc(NC2=C(I)C(=O)c3ncccc3C2=O)cc1	-60.6% (active)

SMILES	growth
COc1cc2ncnc(Nc3ccc(F)c(Cl)c3)c2cc1OCC(=O)N1CCN(c2ccccc2)CC1	101%
N#Cc1nc(-c2ccccc2)oc1S(=O)(=O)N1CCN(c2ccccc2)CC1	64.1%
COc1ccc2cc1Oc1ccc(cc1)C[C@H]1c3c(cc4c(c3Oc3cc5c(cc3OC)CCN(C)[C@@H]5C2)OCO4)CCN1C	55.3%
Nc1cnc(C(=O)NNc2nc3cc(F)ccc3n3cccc23)cn1	36%
Cc1ccc(-c2nc([P+](c3ccccc3)(c3ccccc3)c3ccccc3)c(S(=O)(=O)c3ccc(C)cc3)o2)cc1	-70.3% (active)
Cc1cccc(/C=C/c2c(C(=O)/C=C/c3ccccc3)c(C)nc3ccccc23)c1	-14% (active)
Cc1c2cnccc2c(C)c2c1c1cc(C#N)ccc1n2C	-0.262% (active)
COc1ccc(C(=O)/C=C/c2c(C(F)(F)F)nc3ccccn23)cc1OC	-4.44% (active)
O=C1NC(=O)C(Cc2ccc(OCc3ccc(-c4ccc(Cl)cc4Cl)cc3)cc2)S1 (stereo not drawn)	67.9%
CSc1oc(C)nc1[P+](c1ccccc1)(c1ccccc1)c1ccccc1	65.1%
COc1cc2cc(NCc3cccc(Cl)c3)nc(C)c2cc1OC	17%
NS(=O)(=O)c1ccc(N=Nc2c(O)n(Cc3ccccc3)c3ccc(Cl)cc23)cc1	79.9%
COc1cc(NS(=O)(=O)c2ccc(-c3cnc(C4CC4)o3)cc2)ccc1F	18%
O=S(=O)(Nc1ccc(Cl)c(C(F)(F)F)c1)c1ccc(-c2cnc(C3CC3)o2)cc1	22.4%
O=C(N/N=C/c1ccc(Cl)cc1)c1[nH]c2ccc(Cl)cc2c1-c1ccccc1	37.5%
O=C(/C=C/c1cccs1)Nc1ncc(Cc2ccccc2F)s1	24.5%
C=CCc1c(O)c(C(=O)/C=C/c2ccccc2)c(OC)c2ccoc12	39.9%
O=S(=O)(Nc1cc(Cl)ccc1Cl)c1ccc(-c2cnc(C3CC3)o2)cc1	21%
CN(C)c1ccc(C(=O)OCCCCCCl)cc1	99.9%

Test system: MCF7 breast
Assay: as above
Settings: 10 µM unless noted

SMILES	growth
COc1cc(-c2nccc3[nH]c(-c4ccc5cc[nH]c5c4)nc23)cc(OC)c1OC	2.12% (active)
COc1ccc(/C=C/C(=O)c2cccc(OCCCCOc3cccc(C(=O)/C=C/c4ccc(OC)c(OC)c4)c3)c2)cc1OC	44.3%
CC(C)COc1nc2c(c(=O)n(C)c(=O)n2C)n1C	86.4%
NC(=O)c1c(NC(=O)c2ccc3ccccc3c2)sc2c1CCC(=O)C2	52.6%
C=C1C(=O)O[C@H]2[C@H]1CC/C(COC(=O)NCc1ccc(Cn3c(=O)sn(CCCCC)c3=O)cc1)=C\CC[C@@]1(C)O[C@@H]21	6.29% (active)
COc1cc(OC)c(/C=C/C(=O)c2c(OC)cccc2OC)c(OC)c1	25.1%
COC1=CC(c2ccc[nH]2)=N/C1=C\c1[nH]c(C)c(C)c1CCC(=O)OCc1ccccc1	3.15% (active)
CCCCCCCCCCC(CN(CC)CC)C(O)c1ccccc1 (stereo not drawn)	1.87% (active)
CCOC(=O)C1=C(c2ccccc2)N=C2SC=C(c3ccc(Cl)cc3)N2C1c1ccc(Br)cc1 (stereo not drawn)	75.2%
O=C(COc1ccc(-c2nc3cc(Cl)c(Cl)cc3[nH]2)cc1)N=Nc1c(O)[nH]c2ccc(Cl)cc12	25.6%
Cn1ccc(=O)c(C(=O)Nc2nsc3ccc([N+](=O)[O-])cc23)c1	34.7%
COC(=O)[C@]1(C)CCC[C@]2(C)[C@H]3C[C@H]4C(C(C)C)=C[C@]3(CC[C@H]21)[C@@H]1C(=O)CC[C@H](OCCC#N)[C@@H]14	59.5%
O=c1c2ccccc2n2cnc3ccc(Cl)c1c32	75%
Cc1cc(=O)n(C(=O)Nc2ccccc2Cl)c2cc(O)ccc12	101%
Cn1cc(-c2nonc2-c2cn(C)c3ccccc23)c2ccccc21	19.4%
COc1ccc(C(C)=O)cc1S(=O)(=O)Nc1c(N)nc(SC)[nH]c1=O	92.9%
O=C(/C=C(/C=C/c1ccc2[nH]ccc2c1)OB(F)F)/C=C/c1ccc2[nH]ccc2c1	12.5%
NC(=O)C(=O)c1ccccc1NC=O	99.5%
O=S(=O)(Nc1cc(F)cc(Cl)c1)c1ccc(-c2cnc(C3CC3)o2)cc1	13.7%
COc1ccc(NC2=C(I)C(=O)c3ncccc3C2=O)cc1	-53.5% (active)

SMILES	growth
COc1cc2ncnc(Nc3ccc(F)c(Cl)c3)c2cc1OCC(=O)N1CCN(c2ccccc2)CC1	90%
N#Cc1nc(-c2ccccc2)oc1S(=O)(=O)N1CCN(c2ccccc2)CC1	51.5%
COc1ccc2cc1Oc1ccc(cc1)C[C@H]1c3c(cc4c(c3Oc3cc5c(cc3OC)CCN(C)[C@@H]5C2)OCO4)CCN1C	34.6%
Nc1cnc(C(=O)NNc2nc3cc(F)ccc3n3cccc23)cn1	16.6%
Cc1ccc(-c2nc([P+](c3ccccc3)(c3ccccc3)c3ccccc3)c(S(=O)(=O)c3ccc(C)cc3)o2)cc1	13.5%
Cc1cccc(/C=C/c2c(C(=O)/C=C/c3ccccc3)c(C)nc3ccccc23)c1	3.87% (active)
Cc1c2cnccc2c(C)c2c1c1cc(C#N)ccc1n2C	-12.2% (active)
COc1ccc(C(=O)/C=C/c2c(C(F)(F)F)nc3ccccn23)cc1OC	8.07% (active)
O=C1NC(=O)C(Cc2ccc(OCc3ccc(-c4ccc(Cl)cc4Cl)cc3)cc2)S1 (stereo not drawn)	28.5%
CSc1oc(C)nc1[P+](c1ccccc1)(c1ccccc1)c1ccccc1	23.5%
COc1cc2cc(NCc3cccc(Cl)c3)nc(C)c2cc1OC	55.4%
NS(=O)(=O)c1ccc(N=Nc2c(O)n(Cc3ccccc3)c3ccc(Cl)cc23)cc1	75.3%
COc1cc(NS(=O)(=O)c2ccc(-c3cnc(C4CC4)o3)cc2)ccc1F	12.7%
O=S(=O)(Nc1ccc(Cl)c(C(F)(F)F)c1)c1ccc(-c2cnc(C3CC3)o2)cc1	15.4%
O=C(N/N=C/c1ccc(Cl)cc1)c1[nH]c2ccc(Cl)cc2c1-c1ccccc1	13.5%
O=C(/C=C/c1cccs1)Nc1ncc(Cc2ccccc2F)s1	17.1%
C=CCc1c(O)c(C(=O)/C=C/c2ccccc2)c(OC)c2ccoc12	16.1%
O=S(=O)(Nc1cc(Cl)ccc1Cl)c1ccc(-c2cnc(C3CC3)o2)cc1	12.9%
CN(C)c1ccc(C(=O)OCCCCCCl)cc1	95.1%
